An excerpt weighted towards active compounds, which were near 6.5% of everything screened.
Spn DPM-DC inh = inhibitors of Streptococcus pneumoniae diphosphomevalonate decarboxylase; purified DPM-DC, PK/LDH coupled NADH fluorescence; 65,000 compounds, 0.49% hits; calls only at 10 µM; AID 556;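 active = the 320 compounds with the highest percent inhibition in the single-dose primary screen, excluding strongly autofluorescent ones, cut at about 32% in these data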;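 also: kinetic rate of NADH fluorescence loss reporting ADP formed by the decarboxylase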
Spn PMK inh = S. pneumoniae PMK inhibition; 65,000 compounds, 0.49% hits; purified PMK, PK/LDH-coupled NADH absorbance 340 nm; inhibition, % at 10 µM;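 active = top-ranked compounds by inhibition in the single 10 µM screen, taking a fixed number of the strongest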;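 also: 0% = full reaction with DMSO carrier and 100% = background rate without enzyme reaction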
MK inhibit = inhibitors of Streptococcus pneumoniae mevalonate kinase; purified MK, PK/LDH-coupled NADH absorbance 340 nm; inhibition, % at 10 µM; 65,000 compounds, 0.48% hits; AID 555;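 active = ranked among the strongest by inhibition in the single 10 µM screen, a fixed top-ranked set picked for dose follow-up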
Abs 340nm = compounds absorbing at 340 nm. compound absorbance at 340 nm, fold over control. fold change at 10 µM. 65,000 tested, under 10 active;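 active = at 10 µM dose, initial 340 nm absorbance at least 2 fold that of control wells; inactive = change under 2 fold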;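 also: initial absorbance extrapolated from kinetic A340 decline of NADH oxidation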
NADH enzymes = blocks coupling enzymes of NAD/NADH assays; coupled PK/LDH NADH assays, four targets; IC50, µM (titrated, usually from 10 µM), without a hit: at the highest dose inhibition; 65,000 compounds, 0.02% hits;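 active = single-dose screening hits from any of four coupled enzyme assays that gave an IC50 when retested across doses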;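 also: the DPM-DC format reads NADH fluorescence rather than 340 nm absorbance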
Fluor 339 460 = intrinsic fluorescence of library compounds, ex339/em460 – biochemical, MLSMR library, data from DPM-DC assay, artefact control, profiling panel; compound autofluorescence, ex339/em460 nm, NADH buffer; active compounds read high; 1 = no-compound wells, NADH background; fluorescence fold increase at 10 µM; AID 709; 65,000 compounds, 5.5% hits;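 active = at 10 µM, mean starting fluorescence two-fold or more over control wells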;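 also: signal is the first read of a kinetic run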
* marks the source's active call; other numbers are inactive results; i = inactive; ? = inconclusive; nt = no result given; + = active, no number; [ ] = dose if it differs, or a comment.

SMILES | Spn DPM-DC inh | Spn PMK inh | MK inhibit | Abs 340nm | NADH enzymes | Fluor 339 460
COc1cccc(NC(=O)c2oc3ccccc3c2NC(=O)C(C)(C)C)c1 | i | 6 | 6 | 1.1 | 4% | 1.8
c1ccc2nc(-c3nc4ccccc4o3)ccc2c1 | nt | 5 | 17 | 1.2 | 11% | 2.1*
COCCn1c(=NC(=O)c2ccc3c(c2)OCO3)c(C#N)cc2c(=O)n3cccc(C)c3nc21 | i | 9 | 0 | 1.1 | 3% | 1.3
Clc1cccc(NCc2nnc(SCc3ccccc3)o2)c1 | i | 7 | 8 | 1 | 5% | 1.1
O=C(OCc1nnc(-c2ccccc2)o1)c1cc(=O)c2ccccc2o1 | i | 17 | 4 | 0.99 | 7% | 1
c1ccc(Cn2nnc3c(N4CCc5ccccc5C4)ncnc32)cc1 | i | 10 | 5 | 0.97 | 5% | 1.1
Cc1cc2nc(-c3ccc(NC(=O)C(C)C)cc3)oc2cc1C | nt | 0 | 0 | 1.1 | 0% | 2.2*
O=c1c2ccccc2nc2n1CCC2 | i | 23 | 86* | 1 | ? | 1.1
c1ccc(-c2nnc(CSc3nc4ccccc4[nH]3)o2)cc1 | i | 3 | 6 | 1.1 | 3% | 1.1
COC(=O)c1[nH]c2cccc(OC)c2c1NC(=O)CCN1CCN(c2cccc(Cl)c2)CC1 | i | 13 | 9 | 1 | 12% | 2.6*
Cc1n[nH]c(C)c1S(=O)(=O)NCCc1ccc(Cl)cc1 | i | 1 | 4 | 1 | 2% | 1.1
Cc1cc(C(F)F)n2ncc(C(=O)NCc3ccccc3C(F)(F)F)c2n1 | i | 21 | 5 | 1 | 9% | 1.2
Cc1cccc(NC(=O)c2cc(NC(=O)c3ccco3)ccc2N2CCCCC2)c1 | nt | 12 | 6 | 1 | 3% | 3*
N#Cc1c(N)nc(-c2ccccc2)nc1-c1ccccc1 | i | 11 | 2 | 1.1 | 6% | 1.1
CC1(C)Cc2c(c(-c3ccccc3)[nH]c(=O)c2C#N)CO1 | i | 16 | 5 | 1.2 | 9% | 1.2
COC(=O)c1cc(NS(=O)(=O)c2ccc(OC)c(OC)c2)ccc1Cl | i | 10 | 9 | 1 | 6% | 1.1
Cn1c(=O)c2c(-c3ccccc3)n(-c3ccccc3O)cc2n(C)c1=O | i | 16 | 1 | 1 | 13% | 2.2*
O=C(NCc1cccnc1)c1cnn2ccccc12 | i | 4 | 5 | 1.1 | 3% | 1.2
O=C(c1nc2n(n1)C(c1ccc(Cl)cc1)C=C(c1ccccc1)N2)N1CCOCC1 (stereo not drawn) | i | 0 | 2 | 1 | 2% | 1.4
COC(=O)C1=CNC=C(C(=O)OC)C1c1ccc(Cl)cc1 | nt | 0 | 3 | 1.1 | 2% | 3.8*
CCCCNC(=O)c1cc2c(-c3ccc(Cl)cc3)nn(C)c2s1 | i | 0 | 3 | 1.1 | 1% | 1.5
CCCc1ccc2c(N)c(C#N)sc2n1 | nt | 8 | 5 | 1.1 | 7% | 2.1*
COc1cccc2[nH]c3c(N4CCCC(C)C4)ncnc3c12 (stereo not drawn) | nt | 10 | 9 | 1.1 | 10% | 3.4*
C=CCn1c(N)c(C(=O)Nc2ccccc2)c2nc3ccccc3nc21 | i | 2 | 0 | 1.1 | 1% | 1.4
CC1=C(C(=O)OCC2CCCO2)C(c2ccccc2)NC(=O)N1 (stereo not drawn) | i | 6 | 5 | 1 | 8% | 0.9
SMILES | Spn DPM-DC inh | Spn PMK inh | MK inhibit | Abs 340nm | NADH enzymes | Fluor 339 460
Cc1ccc(-c2cc(-c3ccc4c(c3)OCO4)c(C#N)c(N)n2)o1 | nt | 16 | 13 | 1 | 15% | 3.8*
CCNC(=O)NC(C(=O)OC)C12CC3CC(CC(C3)C1)C2 (stereo not drawn) | i | 0 | 0 | 1.1 | 0% | 1.1
CCCc1cc(NCCCCO)n2c(nc3ccccc32)c1C#N | nt | 10 | 5 | 1 | 8% | 2.4*
Cc1nc2nc(-c3ccccc3)cn2nc1C | nt | 0 | 8 | 1.1 | 4% | 2.2*
Oc1ccc(N=Cc2ccc(-c3cccs3)s2)cc1 | nt | 10 | 7 | 1.1 | 9% | 2.2*
OC(COc1ccccc1)CN1C2=NCCCN2c2ccccc21 (stereo not drawn) | i | 11 | 0 | 1 | 2% | 1.1
COc1cc(-c2c(C#N)c(N)nc3c2c(C)nn3-c2ccc(C)c(C)c2)cc(OC)c1OC | nt | 3 | 0 | 1.1 | 2% | 3.8*
COc1ccc(S(=O)(=O)N2CCCC(C(=O)O)C2)cc1 (stereo not drawn) | i | 4 | 8 | 1 | 4% | 1.1
COC(=O)c1c(C(=O)OC)n(CCCN)c2ccc(C)cc12 | nt | 0 | 5 | 0.99 | 4% | 2.4*
O=C(Nc1nc(-c2cc3ccccc3oc2=O)cs1)c1ccco1 | nt | 0 | 0 | 1.1 | 0% | 2.1*
Cc1cc(NC(=O)CSc2nnc3c4c(C)c(C)sc4ncn23)no1 | i | 9 | 6 | 0.99 | 5% | 1.2
Cc1ccc2cc(CN(CCN3CCOCC3)C(=O)NCc3ccccc3)c(=O)[nH]c2c1C | i | 7 | 8 | 1.1 | 6% | 2.1*
CC(=O)C(C)Oc1ccc2c3c(c(=O)oc2c1)CCCC3 (stereo not drawn) | nt | 12 | 8 | 1.1 | 10% | 2.1*
CC(=O)Nc1c(-c2ccccc2)nc2ncccn12 | nt | 0 | 7 | 1.1 | 4% | 2.2*
N#Cc1c(F)cccc1N1CCOCC1 | i | 0 | 11 | 1 | 6% | 3.1*
CCNC(=O)c1cc2c(=O)n3cccc(C)c3nc2n(Cc2ccc(C)cc2)c1=N | nt | 11 | 7 | 1 | 9% | 3.8*
COc1ccc(S(=O)(=O)NCCCN2CCOCC2)c2ccccc12 | i | 6 | 9 | 0.99 | 3% | 1.1
CCNC(=O)NC1(C(=O)Nc2ccc3c(c2)CCC3)CCCCC1 | i | 13 | 0 | 0.98 | 5% | 1
COc1ccc(N2CCN(C3CC(=O)NC3=O)CC2)cc1 (stereo not drawn) | i | 0 | 11 | 1 | 6% | 1.1
Cc1ccc2cccc(SCC(=O)NCc3ccco3)c2n1 | nt | 8 | 8 | 1.1 | 8% | 3.9*
Cc1ccc2cc(C#N)c(SCC(=O)NCc3ccco3)nc2c1 | i | 10 | 5 | 1 | 5% | 1.2
CCOc1cccc(OCCCCn2ccnc2)c1 | i | 6 | 34 | 1 | 4% | 1.1
COc1nc(-c2ccccc2)ccc1-c1noc(-c2ccc(F)cc2)n1 | nt | 17 | 9 | 1.1 | 13% | 3.8*

Assay outcomes from PubChem BioAssay.
